The sequences below were run on LXRa:RXRa (NR concentration 270 nM, RXRa partner concentration 90 nM) (assay: PBM binding z-score (relative to random genomic background probes); higher = stronger binding; sequences stand for … in GC…GCGATTGACAGCGTAGAATGAAGG).
How it was run: (§1)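 Scanned fluorescence from custom Agilent 4×180K protein-binding microarrays was regression-normalized. Binding z-scores use random background probes as reference. Ligand-free nuclear receptor dimers were incubated on the arrays for 1 h and detected with antibodies against each partner (one per run).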
In the case of TAGCTTAGGTCATGGGCCAGTATACCACGCGAAC, the PBM binding z-score is reported as 3.6.
In the case of ACAGACAGGTGATGAAGGTAACTCGGGCTATCAT, the PBM binding z-score is reported as 0.107.
Work on GCTGCTAGGTCAGGTTGGTCACCTAACGGGTACG yielded a PBM binding z-score of 0.907.
ATCTCTAGGTAACAAGTCCAGTGAAAGAGAGGAC showed a PBM binding z-score of 0.256.
CCTTACGGGTCACTCCAGGGTATAGCATCGGAGT gave a PBM binding z-score of 6.8.
In the case of TCTGCAAGGTCAACGATGGTCAGCTAATCTGCTA, the PBM binding z-score is reported as 5.29.
For CCGAGTAGGTTATTGGGCATTCAGGCAACGGTGA, the PBM binding z-score was 0.327.
TCATGTAGGTAAATGCTAGGTGAAAGTCCGATCT was tested, and the PBM binding z-score was 0.46.
Sequence ACTTACGGGTCAACGAGGTTATAGTACGCGTATA has a PBM binding z-score of 5.12.
In the case of TAGCCTAGGTCATTGGGCCAGTATTGTACGCATC, the PBM binding z-score is reported as 3.6.
With GCTTACGGGTCAAAGGTTATAGCTTGAATAGAAT the PBM binding z-score was 5.6.
With CCGACTGGGGCATGAGGTTACCATAAGCCAGCCC the PBM binding z-score was 1.56.
For TCGAGTACGTTAGGGGCATTCAGAATGGCGTCGA, the PBM binding z-score was -0.0926.
Sequence TCTTGTAGATCTAAGGTTAAGAAAGCCGAAGCCT has a PBM binding z-score of 0.808.
With CCGAGTAGGTTATAGGGCATTCAGGCAACGGTGA the PBM binding z-score was 0.988.
Work on GTGACTGGGGCATCAGCAGGTTACCATAACTTAA yielded a PBM binding z-score of 0.236.
Work on CCTTACGGGTCACTACAGGTTATAGCATCGGAGT yielded a PBM binding z-score of 8.
Sequence AGAATGAGGTTGTTAAGATCAGGGAATTGCGGTC has a PBM binding z-score of 0.0148.
With ACTAGCCGGCCAAGGGTCACTCAAGATTAGTCCG the PBM binding z-score was 2.53.
CAAACTAGGTCAAGGTCACAGTCGGTTTGTGCCA showed a PBM binding z-score of 5.24.
AGAATGAGGTTATACGGAGATCAGGGAAGAAAGT was tested, and the PBM binding z-score was 1.94.
With CTCGAAAGGTTGGTTGAGGTGAGTATACGGATAA the PBM binding z-score was 0.487.
In the case of AGTCAAAGTTCAGGACGAGGTAACTTAAAGCACG, the PBM binding z-score is reported as 3.83.
Work on TCTCGGAGGACACTAAGGTCAGAGCTTTCCAGAG yielded a PBM binding z-score of 1.63.
Work on GGAAGGAGGGCAAAGTTGATAGCATCTGTCGACG yielded a PBM binding z-score of 1.38.
Sequence ATCGAAAGGTCGTGAGGTGAGTCTACAGAAAGGC has a PBM binding z-score of 3.75.
For AGTCAAAGTTCATCTAGGTACCGTAAGATATGCT, the PBM binding z-score was 6.25.
For AGAATGAGGCTATTAAGATCAGGGAATTGCGGTC, the PBM binding z-score was -0.438.
TCGAGTAGGTTAGTGGCATTCAGAATGGCGTCGA was tested, and the PBM binding z-score was -0.347.
For CCTAGCAGGCCAGGGTCCCTCAAGCATTTCGCTT, the PBM binding z-score was -0.567.
With TCATATAGGTAAACAGGTCAAAGTCCGTAAGTTA the PBM binding z-score was 3.19.
Sequence CGAACTAGTTCAGAACAGGACAGTGAAGGATGAT has a PBM binding z-score of -0.165.
TCATATAGGTAAACAGGTGAATGTCCGTAAGTTA showed a PBM binding z-score of 1.18.
ATCTCTAGGTAACAAGTTCAGGGAAAGAGAGGAC showed a PBM binding z-score of 1.19.
AGAACGAGGACAATGAGTTGATAGCACGGGTGGC was tested, and the PBM binding z-score was -0.562.
AGAGTGAGGTTAAGATCAGGGAAACAGAATACAT showed a PBM binding z-score of 2.17.
CCTACTGGGCCATCAGGTCATCGATATCAACGTT showed a PBM binding z-score of 1.07.
TCTAGTTGGTCAAAGGTCACTCACTCGAAATGCG was tested, and the PBM binding z-score was 5.18.
CGTCCAAGGTCAAGGTAAGTGAAAGAGACTCGAA was tested, and the PBM binding z-score was 5.23.

These sequences were tested on LXRa homodimer (NR concentration 270 nM) in the same assay as above.
How it was run: as §1
Sequence TAGCTTAGGTCATGGGCCAGTATACCACGCGAAC has a PBM binding z-score of 0.14.
ACAGACAGGTGATGAAGGTAACTCGGGCTATCAT gave a PBM binding z-score of -0.351.
For GCTGCTAGGTCAGGTTGGTCACCTAACGGGTACG, the PBM binding z-score was -0.299.
With ATCTCTAGGTAACAAGTCCAGTGAAAGAGAGGAC the PBM binding z-score was 0.362.
In the case of CCTTACGGGTCACTCCAGGGTATAGCATCGGAGT, the PBM binding z-score is reported as 0.368.
With TCTGCAAGGTCAACGATGGTCAGCTAATCTGCTA the PBM binding z-score was 0.751.
CCGAGTAGGTTATTGGGCATTCAGGCAACGGTGA gave a PBM binding z-score of 0.00288.
For TCATGTAGGTAAATGCTAGGTGAAAGTCCGATCT, the PBM binding z-score was 0.144.
Work on ACTTACGGGTCAACGAGGTTATAGTACGCGTATA yielded a PBM binding z-score of 1.1.
For TAGCCTAGGTCATTGGGCCAGTATTGTACGCATC, the PBM binding z-score was 0.903.
Work on GCTTACGGGTCAAAGGTTATAGCTTGAATAGAAT yielded a PBM binding z-score of 0.366.
Work on CCGACTGGGGCATGAGGTTACCATAAGCCAGCCC yielded a PBM binding z-score of -0.254.
With TCGAGTACGTTAGGGGCATTCAGAATGGCGTCGA the PBM binding z-score was -0.859.
TCTTGTAGATCTAAGGTTAAGAAAGCCGAAGCCT showed a PBM binding z-score of 0.287.
For CCGAGTAGGTTATAGGGCATTCAGGCAACGGTGA, the PBM binding z-score was 0.388.
For GTGACTGGGGCATCAGCAGGTTACCATAACTTAA, the PBM binding z-score was -0.049.
Work on CCTTACGGGTCACTACAGGTTATAGCATCGGAGT yielded a PBM binding z-score of 2.22.
For AGAATGAGGTTGTTAAGATCAGGGAATTGCGGTC, the PBM binding z-score was -0.0695.
ACTAGCCGGCCAAGGGTCACTCAAGATTAGTCCG gave a PBM binding z-score of 0.141.
With CAAACTAGGTCAAGGTCACAGTCGGTTTGTGCCA the PBM binding z-score was 3.28.
Work on AGAATGAGGTTATACGGAGATCAGGGAAGAAAGT yielded a PBM binding z-score of 0.0841.
Work on CTCGAAAGGTTGGTTGAGGTGAGTATACGGATAA yielded a PBM binding z-score of -0.0312.
AGTCAAAGTTCAGGACGAGGTAACTTAAAGCACG showed a PBM binding z-score of 1.38.
TCTCGGAGGACACTAAGGTCAGAGCTTTCCAGAG was tested, and the PBM binding z-score was 0.625.
GGAAGGAGGGCAAAGTTGATAGCATCTGTCGACG gave a PBM binding z-score of 0.21.
ATCGAAAGGTCGTGAGGTGAGTCTACAGAAAGGC showed a PBM binding z-score of 0.0112.
AGTCAAAGTTCATCTAGGTACCGTAAGATATGCT gave a PBM binding z-score of 5.57.
AGAATGAGGCTATTAAGATCAGGGAATTGCGGTC was tested, and the PBM binding z-score was -0.31.
TCGAGTAGGTTAGTGGCATTCAGAATGGCGTCGA gave a PBM binding z-score of -0.383.
CCTAGCAGGCCAGGGTCCCTCAAGCATTTCGCTT showed a PBM binding z-score of -0.782.
For TCATATAGGTAAACAGGTCAAAGTCCGTAAGTTA, the PBM binding z-score was 2.04.
Work on CGAACTAGTTCAGAACAGGACAGTGAAGGATGAT yielded a PBM binding z-score of -0.0634.
In the case of TCATATAGGTAAACAGGTGAATGTCCGTAAGTTA, the PBM binding z-score is reported as 1.02.
Work on ATCTCTAGGTAACAAGTTCAGGGAAAGAGAGGAC yielded a PBM binding z-score of 0.665.
Work on AGAACGAGGACAATGAGTTGATAGCACGGGTGGC yielded a PBM binding z-score of -0.33.
For AGAGTGAGGTTAAGATCAGGGAAACAGAATACAT, the PBM binding z-score was 0.665.
With CCTACTGGGCCATCAGGTCATCGATATCAACGTT the PBM binding z-score was 0.687.
For TCTAGTTGGTCAAAGGTCACTCACTCGAAATGCG, the PBM binding z-score was 3.77.
CGTCCAAGGTCAAGGTAAGTGAAAGAGACTCGAA was tested, and the PBM binding z-score was 0.112.

— the supplement of paper PMC6555819
